Among the data in PubChem BioAssay are activity values, retold here.

For experiment [1], the target named is Tumor necrosis factor receptor superfamily member 10B (Homo sapiens) (UniProt O14763). Description: caspase-8 TRAIL sensitization, hit retest, confirmation, cell-based, NB7+caspase-8, with/without TRAIL, luminescence panel (AID 651596). The note with it: NB7 neuroblastoma + caspase-8, TRAIL sensitization, luminescence viability, with TRAIL, mean of runs, at 10 µM, stronger effect = higher value.
Chain of Tumor necrosis factor receptor superfamily member 10B (Homo sapiens) (O14763 whole entry, looked up): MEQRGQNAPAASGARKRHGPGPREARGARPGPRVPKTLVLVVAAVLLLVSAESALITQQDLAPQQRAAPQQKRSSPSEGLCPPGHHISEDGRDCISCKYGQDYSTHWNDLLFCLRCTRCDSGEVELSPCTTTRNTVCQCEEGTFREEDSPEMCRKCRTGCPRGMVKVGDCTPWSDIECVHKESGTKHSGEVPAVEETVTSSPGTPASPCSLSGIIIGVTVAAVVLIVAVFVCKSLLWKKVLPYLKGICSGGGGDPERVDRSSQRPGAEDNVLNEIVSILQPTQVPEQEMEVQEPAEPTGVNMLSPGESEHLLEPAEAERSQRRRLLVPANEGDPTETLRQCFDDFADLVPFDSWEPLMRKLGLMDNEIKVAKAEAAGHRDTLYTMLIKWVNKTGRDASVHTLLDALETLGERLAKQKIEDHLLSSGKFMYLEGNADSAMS

Experiment in experiment [2]: as above
Conditions: NB7 neuroblastoma + caspase-8, without TRAIL, luminescence viability, without TRAIL, mean of runs, at 10 µM; in the data active = activity above about 50%; inactive = the rest.

`Cc1cccc(NC(=O)c2onc3c2CCCC3)n1`: the activity was 85.6% in experiment [1] and 89.4% in experiment [2].

For `COc1ccc(/C=N/Nc2cc(C)nc3ccc(Br)cc23)cc1`, the activity came to 61% in experiment [1] and 78% in experiment [2].

Take `NC(=O)c1c(NC(=O)c2cc3ccccc3o2)sc2c1CCC2`: the activity in experiment [1] is 56%; in experiment [2], 42.8%.

Take `COc1ccc2cc(CNCCOCCOCCNCc3ccc4cc(OC)ccc4c3)ccc2c1`: the activity was -7.05% in experiment [1] and -2.75% in experiment [2].

Consider `COc1cc(/C=N/NC(=O)COc2ccc(C)cc2)ccc1OC(=O)c1cccs1`, for which the activity turned out to be 58.4% in experiment [1] and 48.5% in experiment [2].

With `COC(=O)CSc1ncnc2c1sc1nc3c(cc12)COC(C)(C)C3`, the results for the activity in experiment [1] and in experiment [2] were 82.5% and 86.8%, respectively.

In the case of `COc1ccc2cc3cc(C(=O)N4CCCCCC4)oc3nc2c1`, the results for the activity in experiment [1] and in experiment [2] were 45.1% and 41.9%, respectively.

For `CCCCCCCCCCn1ccc(=N)cc1`, the activity in experiment [1] came out at 84%; in experiment [2] it was 68.3%.

On to `C/C(=N\NC(=O)c1ccn(C)n1)c1cccc(NC(=O)c2ccc(C)s2)c1`, for which the activity in experiment [1] amounted to 48.5%; in experiment [2], 45.5%.

With `COc1ccc(Cn2c(SCc3cc(C)ccc3C)nc3cc(OC)c(OC)cc3c2=N)cc1`, the values for the activity in experiment [1] and in experiment [2] were 94.9% and 97.8%, respectively.

With `Cc1ccc(/C=N/Nc2ccc3ccccc3n2)o1`, the results for the activity in experiment [1] and in experiment [2] were 55.2% and 45.1%, respectively.

On to `Cc1ccc(-c2cn3c(=O)cc(C)[nH]c3n2)cc1`, for which the activity in experiment [1] was found to be 80.5%; in experiment [2], 79.5%.

Turning to `O=C(CSc1nnc(NC(=O)c2ccccc2)s1)NCc1ccco1`, the activity is 64.5% in experiment [1] and 73.1% in experiment [2].

As to `CC(OC(=O)c1ccc(S(C)(=O)=O)c([N+](=O)[O-])c1)C(=O)NC1C2CC3CC(C2)CC1C3` (stereo unspecified), the values for the activity in experiment [1] and in experiment [2] were 77.8% and 97.9%, respectively.

`O=C(NNc1nc(=O)c2cccnc2s1)c1ccccc1O`: the activity worked out at 45.7% in experiment [1] and 43.9% in experiment [2].

Take `Cc1nc2cc(Nc3nnc(-c4ccccc4)c4ccccc34)ccc2n1C`: the figures for the activity in experiment [1] and in experiment [2] were 87.9% and 83.9%, respectively.

Take `Cc1cccc(NC(=S)NC(=O)c2oc3ccccc3c2C)n1`: the activity in experiment [1] is 70%; in experiment [2], 60.1%.

Consider `CSc1ccc(NC(=O)Nc2cc(C)ccn2)cc1`, for which the values for the activity in experiment [1] and in experiment [2] were 52.8% and 35.7%, respectively.

Consider `Nc1nc(N)c2cc(Sc3ccc(Cl)cc3)ccc2n1`, for which the figures for the activity in experiment [1] and in experiment [2] were 70.7% and 75.5%, respectively.

For the compound `CS(=O)c1nc(-c2ccc(Br)cc2)cc(-c2ccccc2)c1C#N` (stereo unspecified), the activity in experiment [1] amounted to 95.7%; in experiment [2] it was 97.8%.

For `COc1ccc(-c2cc3cc4c(cc3cn2)OCO4)cc1`, the figures for the activity in experiment [1] and in experiment [2] were 60.3% and 52.8%, respectively.

As for `O=C(CCl)N(O)c1ccc(C=Cc2ccccc2)cc1`, the activity worked out at 40% in experiment [1] and 53.7% in experiment [2].

Regarding `COc1ccc(NC(=O)c2cc([N+](=O)[O-])ccc2O)cc1`, the activity in experiment [1] came to 89.8%; in experiment [2] it was 88.2%.

As to `Cc1ccc(CN=c2c([N+](=O)[O-])nn(-c3cccc(C)c3)n2O)cc1`, the activity in experiment [1] amounted to 16.2%; in experiment [2], 24.7%.

Take `C[C@H](NC(=O)c1[nH]cnc1C(=O)Nc1ccc(CNC(=O)OC(C)(C)C)cc1)C(=O)OCc1ccccc1`: the activity in experiment [1] came to 63.1%; in experiment [2], 37.6%.

With `COc1ccc2c(n1)Sc1nc3ccccc3nc1N2`, the activity was 4.47% in experiment [1] and 4.42% in experiment [2].

With `N/C(=N\OC(=O)c1ccc(Cl)cc1)c1ccc(Cl)cc1`, the activity in experiment [1] came to 92.4%; in experiment [2] it was 76.8%.

With `CCN(CC(=O)N1CCc2ccccc2C1)S(=O)(=O)c1ccc2ccccc2c1`, the activity amounted to 42.7% in experiment [1] and 62.5% in experiment [2].

As to `CCCc1cc(C(=O)N/N=C/c2ccc(CC)s2)c2ccccc2n1`, the activity was 68.8% in experiment [1] and 56.9% in experiment [2].

In the case of `CCC(C)c1ccc(NC(=O)c2cccs2)cc1` (stereo unspecified), the activity in experiment [1] is 72.8%; in experiment [2] it was 68.1%.

For `O=C(Nc1ccc2nc3ccccc3nc2c1)c1ccccc1`, the values for the activity in experiment [1] and in experiment [2] were 47% and 32.9%, respectively.

On to `Cc1ccc(C(=O)Nc2ccc3c(c2)OCCO3)c(C)c1`, for which the activity in experiment [1] was 91.6%; in experiment [2], 91.5%.

As to `COc1ccc(C2CC(c3cccs3)=NN2C(=O)CCl)cc1OC` (stereo unspecified), the activity in experiment [1] and in experiment [2] was 98.7% in each case.

For the compound `COc1ccccc1N1CCN(C2=Nc3cccc4cccc2c34)CC1`, the activity in experiment [1] was 63.1%; in experiment [2], 58.2%.

With `COCCNC(=O)c1ccc2c3n(nc2c1)-c1ccccc1CO3`, the values for the activity in experiment [1] and in experiment [2] were 67.6% and 82%, respectively.

Take `Cc1ccsc1C(=O)Nc1ccc2c(c1)OCCO2`: the activity is 53.2% in experiment [1] and 45.1% in experiment [2].

`O=C(Nc1nnc(/N=C/c2ccco2)s1)c1ccc(F)cc1`: the values for the activity in experiment [1] and in experiment [2] were 39.8% and 28.4%, respectively.

Turning to `CCCCC[C@@H](C)N1C[C@H](COCc2ccccc2)Oc2cc(N3CC[C@H](N(C)C)C3)ccc2S1(=O)=O`, the activity in experiment [1] was 12%; in experiment [2], 45.6%.

In the case of `COc1ccc2oc(C(=O)Nc3nc4ccccc4[nH]3)c(C)c2c1`, the activity in experiment [1] is 89.7%; in experiment [2], 85.3%.

Consider `Cc1ccc(C(C#N)=Cc2ccc3c(c2)OCO3)cc1`, for which the activity in experiment [1] was 68.5%; in experiment [2], 65.2%.

Regarding `C/C(=N\Nc1nc2ccccc2[nH]1)c1cc2ccccc2o1`, the activity is 47.5% in experiment [1] and 43.7% in experiment [2].

For `COc1cc(/C=C(/C#N)c2nc3ccccc3[nH]2)ccc1OCC(=O)Nc1ccccc1C`, the activity in experiment [1] was 86%; in experiment [2], 97.8%.

`C(=Cc1c[nH]c2ccccc12)c1ccc2ccccc2n1`: the activity in experiment [1] turned out to be 61.1%; in experiment [2], 52.8%.

Regarding `C=CCOc1ccccc1CN(C(=O)CCl)c1ccc2c(c1)OCO2`, the activity in experiment [1] was 99%; in experiment [2], 98.1%.

Turning to `COc1cccc(NC(=O)n2ncc3c(C)cccc32)c1`, the values for the activity in experiment [1] and in experiment [2] were 67.7% and 64.3%, respectively.

As for `COCCN(C(=O)COC(=O)c1c(NC(C)=O)sc(C)c1C)c1c(N)n(Cc2ccccc2)c(=O)[nH]c1=O`, the activity came to 58.8% in experiment [1] and 65.8% in experiment [2].

With `N/C(Cc1ccc(Cl)cc1)=N\OC(=O)c1ccc2ccccc2c1`, the activity in experiment [1] worked out at 98.5%; in experiment [2], 95%.

As to `Nc1c(N(C(=O)Nc2ccc(Cl)c(Cl)c2)C2CCCC2)c(=O)[nH]c(=O)n1Cc1ccccc1`, the activity stood at 46.5% in experiment [1] and 46% in experiment [2].
